Results filed as inconclusive are left out. Where a call stands in place of a potency, no number is given. Values without a mark were called inactive. Calls of active or inactive are those of the source. The call rests on the fitted dose curve; in most records, active means well fitted curve in the direction sought with a large enough effect; inconclusive means small, poorly fitted or top-dose-only effect, or another doubt; inactive means no such curve, though single readings can be large; an effect the other way counts as inactive or inconclusive.
Assays:
[1] = qHTS of pediatric cancer cell lines to identify multiple opportunities for drug repurposing: Primary screen for Saos-2 cells (AID 1347097); further: nearly all actives have a fitted effect of over 40% in size
In short: (§1)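 ATP-based luminescence (CellTiter-Glo) quantifies viability after a 48-hour exposure. Compounds are dosed across 8 or 11 final concentrations; DMSO and 2.3 µM bortezomib serve as controls.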

[2] = qHTS of pediatric cancer cell lines to identify multiple opportunities for drug repurposing: Primary screen for SK-N-SH cells (AID 1347098);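 further: DMSO served as neutral control and bortezomib at 2.3 µM as positive control; nearly all actives have a fitted effect of over 65% in size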
In short: (§2)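 Cells (500-1,000/well) rested 5 h, then received compounds for 48 h; metabolically active cells were measured by CellTiter-Glo luminescence. Final concentrations spanned up to 46 µM (MIPE, 11-point) or 0.59 nM-46 µM (NPC, 8-point) in primary screens, 11-point in follow-ups.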

[3] = qHTS of pediatric cancer cell lines to identify multiple opportunities for drug repurposing: Primary screen for NB1643 cells (AID 1347099); further: nearly all actives have a fitted effect of over 50% in size
In short: as §1

[4] = qHTS of pediatric cancer cell lines to identify multiple opportunities for drug repurposing: Primary screen for LAN-5 cells (AID 1347100)
In short: (§3)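 Viability after 48 h compound treatment at 37C, 500-1,000 cells/well, read as ATP luminescence with CellTiter-Glo. Primary screens used 11-point (MIPE, 0.78 nM-46 µM) or 8-point (NPC, 0.59 nM-46 µM) final concentrations; follow-up screens used 11-point dilutions.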

[5] = qHTS of pediatric cancer cell lines to identify multiple opportunities for drug repurposing: Primary screen for BT-12 cells (AID 1347101); further: nearly all actives have a fitted effect of over 25% in size
In short: as §2

[6] = qHTS of pediatric cancer cell lines to identify multiple opportunities for drug repurposing: Primary screen for Rh18 cells (AID 1347102); further: nearly all actives have a fitted effect of over 65% in size
In short: as §3

[7] = qHTS of pediatric cancer cell lines to identify multiple opportunities for drug repurposing: Primary screen for OHS-50 cells (AID 1347103); further: nearly all actives have a fitted effect of over 40% in size
In short: as §2

[8] = qHTS of pediatric cancer cell lines to identify multiple opportunities for drug repurposing: Primary screen for RD cells (AID 1347104); further: nearly all actives have a fitted effect of over 55% in size
In short: as §1

[9] = qHTS of pediatric cancer cell lines to identify multiple opportunities for drug repurposing: Primary screen for MG 63 (6-TG R) cells (AID 1347105); further: nearly all actives have a fitted effect of over 50% in size
In short: as §1

[10] = qHTS of pediatric cancer cell lines to identify multiple opportunities for drug repurposing: Confirmatory screen for NB1643 cells (AID 1347109); further: nearly all actives have a fitted effect of over 45% in size
In short: as §3

[11] = qHTS of pediatric cancer cell lines to identify multiple opportunities for drug repurposing: Confirmatory screen for A673 cells (AID 1347110); further: nearly all actives have a fitted effect of over 65% in size
In short: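 A673 cells at 500-1,000 cells/well were dosed 5 h after plating, in dilution series up to 46 uM final; primary runs used 8 or 11 points and confirmatory runs used 11 points. Viability was read by CellTiter-Glo luminescence after 48 h, against DMSO and 2.3 uM bortezomib controls.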

[12] = qHTS of pediatric cancer cell lines to identify multiple opportunities for drug repurposing: Confirmatory screen for SK-N-MC cells (AID 1347111);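 further: potency means the concentration at half of the fitted maximal effect; cells exposed to compound for 48 h before the readout; nearly all actives have a fitted effect of over 70% in size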
In short: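 SK-N-MC cells at 500-1,000 cells/well in growth media were pre-incubated 5 h, then exposed to compounds at 11-point dilutions for 48 h at 37 degrees C, 5% CO2. Viability was read as CellTiter-Glo luminescence.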

[13] = qHTS of pediatric cancer cell lines to identify multiple opportunities for drug repurposing: Confirmatory screen for BT-12 cells (AID 1347112); further: nearly all actives have a fitted effect of over 55% in size
In short: as §3

[14] = qHTS of pediatric cancer cell lines to identify multiple opportunities for drug repurposing: Confirmatory screen for LAN-5 cells (AID 1347113); further: nearly all actives have a fitted effect of over 65% in size
In short: as §3

[15] = qHTS of pediatric cancer cell lines to identify multiple opportunities for drug repurposing: Confirmatory screen for NB-EBc1 cells (AID 1347115); further: nearly all actives have a fitted effect of over 45% in size
In short: as §3

[16] = qHTS of pediatric cancer cell lines to identify multiple opportunities for drug repurposing: Confirmatory screen for BT-37 cells (AID 1347117);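 further: viability measured after 48 h of compound exposure; nearly all actives have a fitted effect of over 55% in size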
In short: as §3

[17] = qHTS of pediatric cancer cell lines to identify multiple opportunities for drug repurposing: Primary screen for Rh30 cells (AID 1347107); further: series mostly up to about 46 µM; nearly all actives have a fitted effect of over 75% in size
In short: as §3

[18] = qHTS of pediatric cancer cell lines to identify multiple opportunities for drug repurposing: Primary screen for Rh41 cells (AID 1347108);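 further: series mostly up to about 46 µM; luminescence drop marks cytotoxic hits; nearly all actives have a fitted effect of over 70% in size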
In short: as §1

[19] = qHTS of pediatric cancer cell lines to identify multiple opportunities for drug repurposing: Primary screen for control Hh wild type fibroblast cells (AID 1347106);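 further: series mostly up to about 46 µM; a drop in luminescence marks cytotoxicity and a rise apparent proliferation; nearly all actives have a fitted effect of over 55% in size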
In short: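 Cells (500-1,000/well) in growth media were settled 5 h at 37 degrees C, then given compounds for 48 h. Viability was read as CellTiter-Glo luminescence. Primary runs used MIPE at 11 points (0.78 nM-46 µM) and NPC at 8 points (0.59 nM-46 µM); follow-ups used 11 points.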

CCCC(=O)O[C@]1(C(=O)COC(=O)CC)CC[C@H]2[C@@H]3CCC4=CC(=O)CC[C@]4(C)[C@H]3[C@@H](O)C[C@@]21C
Potency [1]: inactive
Potency [2]: inactive
Potency [3]: inactive
Potency [4]: inactive
Potency [5]: inactive
Potency [6]: inactive
Potency [7]: inactive
Potency [8]: inactive
Potency [9]: inactive
Potency [10]: inactive
Potency [11]: inactive
Potency [12]: 6.57 µM (active)
Potency [13]: inactive
Potency [14]: inactive
Potency [15]: inactive
Potency [16]: inactive

OC1(c2ccc(Cl)cc2)CCNCC1
Potency [1]: inactive
Potency [2]: inactive
Potency [3]: inactive
Potency [4]: inactive
Potency [5]: inactive
Potency [6]: inactive
Potency [7]: inactive
Potency [8]: inactive
Potency [9]: inactive
Potency [17]: inactive
Potency [18]: inactive

CC1CC(=O)NN=C1c1ccc(NCC(C)(C)NCC(O)COc2cc(Cl)ccc2C#N)cc1 (stereo not given)
Potency [1]: inactive
Potency [2]: inactive
Potency [3]: inactive
Potency [4]: inactive
Potency [5]: inactive
Potency [6]: inactive
Potency [7]: inactive
Potency [8]: inactive
Potency [9]: inactive
Potency [19]: inactive
Potency [17]: inactive
Potency [18]: inactive

Nc1ccc(C(=O)N2CC3CC(CN(Cc4ccccc4)C3)C2)cc1
Potency [1]: inactive
Potency [2]: inactive
Potency [3]: inactive
Potency [4]: inactive
Potency [5]: inactive
Potency [6]: inactive
Potency [7]: inactive
Potency [8]: inactive
Potency [9]: inactive
Potency [17]: inactive
Potency [18]: inactive

O=C(O)CNC(=O)CNC(=O)CNC(=O)CSC(=O)c1ccccc1
Potency [1]: inactive
Potency [2]: inactive
Potency [3]: inactive
Potency [4]: inactive
Potency [5]: inactive
Potency [6]: inactive
Potency [7]: inactive
Potency [8]: inactive
Potency [9]: inactive
Potency [19]: inactive
Potency [17]: inactive
Potency [18]: inactive

Nc1ncnc2c1ncn2Cc1c(F)cccc1Cl
Potency [1]: inactive
Potency [2]: inactive
Potency [3]: inactive
Potency [4]: inactive
Potency [5]: inactive
Potency [6]: inactive
Potency [7]: inactive
Potency [8]: inactive
Potency [9]: inactive
Potency [19]: inactive
Potency [18]: inactive

CCN(CC)CC(=O)OCC(=O)[C@@]1(O)CC[C@H]2[C@@H]3CCC4=CC(=O)CC[C@]4(C)[C@H]3[C@@H](O)C[C@@]21C
Potency [1]: inactive
Potency [2]: inactive
Potency [3]: inactive
Potency [4]: inactive
Potency [5]: inactive
Potency [6]: inactive
Potency [7]: inactive
Potency [8]: inactive
Potency [9]: inactive
Potency [19]: inactive
Potency [17]: inactive
Potency [18]: inactive
Potency [10]: inactive
Potency [11]: inactive
Potency [13]: inactive
Potency [15]: inactive
Potency [16]: inactive

C=C(C)C(=O)OCC(O)CO (stereo not given)
Potency [1]: inactive
Potency [2]: inactive
Potency [3]: inactive
Potency [4]: inactive
Potency [5]: inactive
Potency [6]: inactive
Potency [7]: inactive
Potency [8]: inactive
Potency [9]: inactive
Potency [17]: inactive
Potency [18]: inactive

O=C1CC(c2ccc(Cl)cc2)CC(=O)N1
Potency [1]: inactive
Potency [2]: inactive
Potency [3]: inactive
Potency [4]: inactive
Potency [5]: inactive
Potency [6]: inactive
Potency [7]: inactive
Potency [8]: inactive
Potency [9]: inactive
Potency [19]: inactive
Potency [18]: inactive

NCC[C@H](O)C(=O)N[C@@H]1C[C@H](N)[C@@H](O[C@H]2O[C@H](CN)[C@@H](O)[C@H](O)[C@@H]2O)[C@H](O)[C@@H]1O[C@H]1O[C@H](CO)[C@@H](O)[C@H](N)[C@@H]1O
activity change, negative = cytotoxic [1]: 9.12% [at 0.597 µM]
activity change, negative = cytotoxic [2]: -13.1% [at 0.741 µM]
activity change, negative = cytotoxic [3]: 2.83% [at 0.597 µM]
activity change, negative = cytotoxic [4]: 0.172% [at 0.597 µM]
activity change, negative = cytotoxic [5]: 5.54% [at 0.745 µM]
activity change, negative = cytotoxic [6]: 1.72% [at 0.597 µM]
activity change, negative = cytotoxic [7]: 17.5% [at 0.73 µM]
activity change, negative = cytotoxic [8]: 8.3% [at 0.597 µM]
activity change, negative = cytotoxic [9]: -9.26% [at 0.597 µM]
activity change, negative = cytotoxic [17]: 20.7% [at 0.597 µM]
activity change, negative = cytotoxic [18]: 34.1% [at 0.597 µM]

CC(C)C[C@H](NC(=O)CNC(=O)[C@H](Cc1ccc(O)cc1)NC(=O)[C@H](CO)NC(=O)[C@H](Cc1c[nH]c2ccccc12)NC(=O)[C@H](Cc1cnc[nH]1)NC(=O)[C@@H]1CCC(=O)N1)C(=O)N[C@@H](CCCN=C(N)N)C(=O)N1CCC[C@H]1C(=O)NCC(N)=O (stereo in doubt)
Potency [1]: inactive
Potency [2]: inactive
Potency [3]: inactive
Potency [4]: inactive
Potency [5]: inactive
Potency [6]: inactive
Potency [7]: inactive
Potency [8]: inactive
Potency [9]: inactive
Potency [19]: inactive
Potency [17]: inactive
Potency [18]: inactive

Cc1cc(C(C)(C)C)c(O)c(C(C)(C)C)c1
Potency [1]: inactive
Potency [2]: inactive
Potency [3]: inactive
Potency [4]: inactive
Potency [5]: inactive
Potency [6]: inactive
Potency [7]: inactive
Potency [8]: inactive
Potency [9]: inactive
Potency [17]: inactive
Potency [18]: inactive

CCCc1c2oc(C(=O)O)cc(=O)c2cc2c(=O)cc(C(=O)O)n(CC)c12
Potency [1]: inactive
Potency [2]: inactive
Potency [3]: inactive
Potency [4]: inactive
Potency [5]: inactive
Potency [6]: inactive
Potency [7]: inactive
Potency [8]: inactive
Potency [9]: inactive
Potency [17]: inactive

CCOC(=O)OCC/C(SC(=O)OCC)=C(\C)N(C=O)Cc1cnc(C)nc1N
Potency [1]: inactive
Potency [2]: inactive
Potency [3]: inactive
Potency [4]: inactive
Potency [5]: inactive
Potency [6]: inactive
Potency [7]: inactive
Potency [8]: inactive
Potency [9]: inactive
Potency [19]: inactive
Potency [18]: inactive

CCNC(=O)NCCCOc1cccc(CN2CCCCC2)c1
Potency [1]: inactive
Potency [2]: inactive
Potency [3]: inactive
Potency [4]: inactive
Potency [5]: inactive
Potency [6]: inactive
Potency [7]: inactive
Potency [8]: inactive
Potency [9]: inactive
Potency [19]: inactive
Potency [17]: inactive
Potency [18]: inactive

Cc1onc(-c2ccccc2)c1C(=O)Cl
Potency [1]: inactive
Potency [2]: inactive
Potency [3]: inactive
Potency [4]: inactive
Potency [5]: inactive
Potency [6]: inactive
Potency [7]: inactive
Potency [8]: inactive
Potency [9]: inactive
Potency [19]: inactive
Potency [17]: inactive
Potency [18]: inactive

Oc1ccccc1-c1nnco1
Potency [1]: inactive
Potency [2]: inactive
Potency [3]: inactive
Potency [4]: inactive
Potency [5]: inactive
Potency [6]: inactive
Potency [7]: inactive
Potency [8]: inactive
Potency [9]: inactive
Potency [19]: inactive
Potency [17]: inactive
Potency [18]: inactive

CC(=O)Nc1ccc(S(=O)(=O)Nc2cc(C)on2)cc1
Potency [1]: inactive
Potency [2]: inactive
Potency [3]: inactive
Potency [4]: inactive
Potency [5]: inactive
Potency [6]: inactive
Potency [7]: inactive
Potency [8]: inactive
Potency [9]: inactive
Potency [19]: inactive
Potency [18]: inactive

CO/N=C(/C(=O)N[C@@H]1C(=O)N2C(C(=O)[O-])=C(C[n+]3ccn4ncccc43)CS[C@H]12)c1nsc(N)n1
Potency [1]: inactive
Potency [2]: inactive
Potency [3]: inactive
Potency [4]: inactive
Potency [5]: inactive
Potency [6]: inactive
Potency [7]: inactive
Potency [8]: inactive
Potency [19]: inactive
Potency [17]: inactive
Potency [18]: inactive

Reference: PubChem BioAssay (NCATS)
